In PubChem BioAssay AID540352 (National Center for Advancing Translational Sciences (NCATS), 2011):
Records with an inconclusive call do not appear. Activity calls are given as the source filed them. The call rests on the fitted dose curve; in most records, active means well fitted inhibition curve with a large enough effect; inconclusive means small, poorly fitted or top-dose-only effect; inactive means no such curve, though single readings can be large or run the other way.

Assay: qHTS for Inhibitos of Bacillus subtilis Sfp phosphopantetheinyl transferase (PPTase): Chemistry Optimization Followup in B. Subtilis 168
Conditions: B. subtilis 168 growth, BacTiter-Glo luminescence, 5 h; series mostly up to 114 µM
Description: Phosphopantetheinyl transfer is a process essential to cellular viability and maintenance. Cell-permeable and stable compounds acting as PPTase inhibitors are anticipated to be antimicrobial agents in organisms with complimenting genotypes. […] This experiment evaluated a series of test compounds for antimicrobial activity with B. subtilis 168 (genotype: acpS+ and sfp-), a strain that contains a frameshift mutation in the sfp locus and thus requires a functional AcpS gene product for viability. [Mootz HD, 2001] This strain is expected to be sensitized to cell-permeable AcpS inhibitors, and insensitive to Sfp inhibitors. NIH Chemical Genomics Center [NCGC] NIH Molecular Libraries Probe Centers Network [MLPCN] MLPCN Grant: MH083266-01 Assay Submitter (PI): Michael Burkart, University of California, San Diego
Innoculum preparation. Bacillus subtilis 168 is maintained on lysogeny broth (LB) solidified by the addition of 1.5% w/v agar. Single colonies were used to LB medium (2 mL) and shaken overnight at 30 masculineC. In the morning, this culture (100 ul) was used to seed a fresh LB medium (10 mL) and was shaken at 30 masculineC until the culture OD600 reached 0.5. This culture was diluted 1:100 in fresh LB medium to provide the inoculum below. Bacterial susceptibility. LB medium (2 uL) is dispensed into wells of a sterile white 1536-well plate. Test compounds (23 nL) prepared as serial dilutions in DMSO are added to the plate by pintool transfer. Innoculum (2 uL) is added, the plates are covered with a vented Kalypsys assay lid and incubated at 30 masculineC. After 5 h, Bac-Titer Glo (4 uL; Promega Corp, Madison, WI) is added to the plates. They are incubated 10 minutes at room temperature and then the luminescence detected in a ViewLux multimodal plate reader.

Structure (SMILES) | Potency
Cc1cc(C)nc(NC(=S)N2CCN(c3cncs3)CC2)c1 | 46.9 µM (active)
Cc1cc(C)nc(NC(=S)N2CCN(c3ccncc3)CC2)c1 | inactive
Cc1cc(C)nc(NC(=S)N2CCN(Cc3c(F)cccc3Cl)CC2)c1 | inactive
Cc1ccnc(NC(=S)N2CCN(c3ccc(Cl)c(Cl)c3)CC2)c1 | 11.8 µM (active)
S=C(Nc1cc(Cl)ccn1)N1CCN(c2ccc(Cl)cc2Cl)CC1 | 9.37 µM (active)
Cc1ccnc(NC(=S)N[C@H]2CCN(c3cccc(C(F)(F)F)c3)C2)c1 | 52.7 µM (active)
COc1ccnc(NC(=S)N2CCN(c3ncc(C(F)(F)F)cc3Cl)CC2)c1 | 14.8 µM (active)
Cc1ccnc(NC(=S)N2CCC(Nc3cccc(C(F)(F)F)c3)CC2)c1 | 37.3 µM (active)
Cc1ccnc(NC(=S)N2CCN(c3ccc(Br)cc3)CC2)c1 | 23.5 µM (active)
FC(F)(F)c1cccc(N2CCN(C(=S)Nc3nccc4ccccc34)CC2)c1 | 2.35 µM (active)
COc1cccc(NC(=S)N2CCN(c3ccccc3C(F)(F)F)CC2)n1 | 26.4 µM (active)
OCc1ccnc(NC(=S)N2CCN(c3cccc(C(F)(F)F)c3)CC2)c1 | 46.9 µM (active)
Cc1ccc(N2CCN(C(=S)Nc3cc(C)ccn3)CC2)cc1 | 59.1 µM (active)
Cc1cc(C)nc(/N=C(\NC#N)N2CCN(c3cccc(C(F)(F)F)c3)CC2)c1 | 46.9 µM (active)
Cc1cc(C)nc(NC(=S)N2CCN(c3ccc4nncn4c3)CC2)c1 | inactive
Cc1ccnc(NC(=S)N2CCN(c3cc(C(F)(F)F)cc(C(F)(F)F)c3)CC2)c1 | 13.2 µM (active)
Cc1cc(C)nc(Nc2nnc(N3CCN(c4cccc(C(F)(F)F)c4)CC3)s2)c1 | inactive
Cc1cc(C)nc(NC(=C(C#N)C#N)N2CCN(c3cccc(C(F)(F)F)c3)CC2)c1 | 37.3 µM (active)
Cc1ccnc(NC(=S)N2CCN(c3cccc(C(F)(F)F)n3)CC2)c1 | 16.7 µM (active)
CN(C)c1ccc2nc(NC(=S)N3CCN(c4cccc(C(F)(F)F)c4)CC3)sc2c1 | 5.91 µM (active)
Cc1ccnc(NC(=S)N2CCCN(c3cccc(C(F)(F)F)c3)CC2)c1 | 16.7 µM (active)
Cc1cccc(NC(=S)N2CCN(c3cccc(C(F)(F)F)c3)CC2)c1 | inactive
FC(F)(F)c1ccc(N2CCN(C(=S)Nc3ccccn3)CC2)cc1 | 21 µM (active)
S=C(Nc1cc(Cl)ccn1)N1CCN(c2ccc3ccccc3n2)CC1 | 33.2 µM (active)
